Measured values from PubChem BioAssay (NCI).
About 83,000 compounds went through this panel and 20% of them were active in at least one assay; those are over-represented in the sample as a whole.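 How to read the values: 0–100, growth inhibition (40 = 60% inhibited); 0, no net growth; -100 to 0, cell death (-40 = 40% of starting cells died; -100 = all dead).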 Calls of active or inactive are those of the source. The calls were made as follows: active = growth percent below 10; inactive = the rest.

These compounds were tested on HL-60(TB) leukemia (assay: NCI-60 one-dose screen, 48 h (100 = growth as untreated, 0 = no growth, -100 = all killed)). Details: 10 µM unless noted.
With `O=C(N(c1ccccc1)c1ccccc1)n1cc(I)c2nc(Cl)nc(Cl)c21` the growth was 22.9% (inactive). For `O=c1[nH]c2c(ccc3cnccc32)c2c1CCC2`, the growth was 13.4% (inactive). `CCCCCCCCCCCCCCCCS(=O)(=O)Nc1cc(C(=O)NN)cc(C(=O)NN)c1` was tested, and the growth was 35.8% (inactive). For `COc1ccc(-c2cc(-c3ccc(OC)c(OC)c3)nc(SCCCC(=O)NO)n2)cc1`, the growth was -34.9% (active). For `O=C1NCC(=O)N(Cc2ccco2)[C@H]1Cc1ccccc1`, the growth was 102% (inactive). In the case of `CC(N)C(Cc1ccc(Cl)cc1)c1ccc(Cl)cc1` (stereo not given), the growth is reported as 25.9% (inactive). With `C[N+]1=C(/C=C\C=C\c2ccccc2)C(C)(C)c2ccccc21` the growth was -22.2% (active). With `COc1ccc(N/N=C/c2ccc3c(c2)Sc2ccccc2N3C)cc1` the growth was 57.3% (inactive). For `COc1cc(-c2nc3ccccc3[nH]2)ccc1OCC(=O)N=Nc1c(O)[nH]c2ccccc12`, the growth was 79.8% (inactive). `COc1ccc(-c2nn(-c3cccc(NC(=O)Nc4cccc(C(F)(F)F)c4)c3)cc2-c2ccncc2)cc1Cl` was tested, and the growth was 3.19% (active). For `O=C(Nc1cccc([N+](=O)[O-])c1)c1cccc(C(=O)Nc2cccc([N+](=O)[O-])c2)c1`, the growth was 81% (inactive). With `O=C(O)c1ccc([N+](=O)[O-])cc1S(=O)(=O)O` the growth was 108% (inactive). `Cc1cccc([N+](=O)[O-])c1I` was tested, and the growth was 143% (inactive). In the case of `O=C(CSc1nnc(-c2ccc(Cl)cc2)o1)Nc1ccc(C(=O)/C=C/c2ccc(Cl)cc2)cc1`, the growth is reported as 84.4% (inactive). In the case of `Cc1ccc(S(=O)(=O)NCCNc2cc(-c3cn(C(C)(C)C)nc3-c3cccc(O)c3)ccn2)cc1`, the growth is reported as 65.8% (inactive). `COC(=O)C(=Cc1ccccc1[N+](=O)[O-])C(=O)OC` was tested, and the growth was -48% (active). In the case of `NC(=O)c1c(NC(=O)c2ccccc2)sc2c1CCC(=O)C2`, the growth is reported as -6.87% (active). In the case of `Cc1cc(OCCO)cc(C)c1Cl`, the growth is reported as 100% (inactive). For `COc1ccc(-n2c(=O)n(-c3ccc(-c4nc5ccc(F)cc5s4)cc3)c(=O)c3cccnc32)cc1`, the growth was 102% (inactive). With `COc1ccc2c(c1)N(CCO)C1=C(C(=O)OC1)C2c1cc(OC)c(OC)c(OC)c1` (stereo not given) the growth was -16.7% (active). For `CC(C)=CCC[C@](C)(O)[C@H]1CC[C@]2(C)[C@@H]1CC[C@@H]1[C@@]3(C)CC/C(=N/O)C(C)(C)[C@@H]3CC[C@]12C`, the growth was 5.25% [100 µM] (active). `O=C1C=C(OCC=C(C(F)(F)F)C(F)(F)F)c2ccccc2C1=O` was tested, and the growth was -30% (active). For `Nc1nn(C(=O)Nc2ccc(Cc3ccccc3)cc2)c2ccc(Cl)cc12`, the growth was 24.9% (inactive). `CC1CCN(C(=O)CSc2nc3sc4c(c3c(=O)[nH]2)CCCC4)CC1` was tested, and the growth was 102% (inactive). In the case of `O=C(Nc1ccc2c(c1)C(=O)c1ccccc1-2)c1ccccc1`, the growth is reported as 101% (inactive). `O=C(c1ccc(/C=C/c2n[nH]c3ccccc23)cc1)N1CCNCC1` was tested, and the growth was 31.7% (inactive). In the case of `Cc1ccc(S(=O)(=O)Nc2ccccc2)cc1N`, the growth is reported as 96% (inactive). For `COc1cc(/C=C/C(=O)c2ccc(NC(=O)CN3CCN(c4cc5c(cc4F)c(=O)c(C(=O)O)cn5C4CC4)CC3)cc2)cc(OC)c1OC`, the growth was -33.7% (active). For `O=C(O)c1ccccc1C(=O)Nc1ccc(Cl)cc1`, the growth was 55% (inactive). With `Brc1cccc(-c2cc(-c3ccc4c(c3)OCCCO4)[nH]n2)c1` the growth was 47.7% [25 µM] (inactive). In the case of `CC1(C)CC(=O)C2=C(C1)N(c1ccc(F)cc1F)C(N)=C(C#N)C2c1cc(Br)ccc1F` (stereo not given), the growth is reported as 99.4% (inactive). In the case of `COc1ccc(-n2ncc3c2ccc2cc(S(=O)(=O)c4ccccc4)c(=O)n(C)c23)cc1`, the growth is reported as 110% (inactive). For `C#CC[C@@H]1C[C@]2(C)[C@H]3CC[C@@H]4[C@H]5[C@H](C(=C)C)CC[C@]5(C(=O)O)CC[C@@]4(C)[C@]3(C)CC[C@H]2C(C)(C)[C@H]1O`, the growth was 44.2% (inactive). With `NC(=O)c1cc(I)ccc1NC(=O)COc1ccc(Cl)cc1Cl` the growth was 76.9% (inactive). For `NCCCN`, the growth was 98.8% (inactive). With `COc1ccc2c(=O)c(OC)c(-c3cc(OC)c(OC)c(OC)c3)oc2c1` the growth was 85.1% (inactive). `COc1cccc(-c2nc(-c3ccc(N)cc3)co2)c1` was tested, and the growth was 52.9% (inactive). In the case of `CCCCCCC/C=C/[C@H]1O[C@]23C(=O)C[C@@]4(C[C@@H](OC5OC(CO)C(O)C(O)C5O)C[C@@H]4[C@H]2C=C1C)OC3=O` (stereo not given in full), the growth is reported as -13.1% (active). `C[C@H](CCCC(=O)NCC#CCN1CCN(C)CC1)[C@H]1CC[C@H]2[C@@H]3CC[C@@H]4CC(=O)CC[C@]4(C)[C@H]3CC[C@]12C` was tested, and the growth was 94.3% (inactive). With `COc1cc2c(-c3cc4c(cc3CNCCc3ccc5c(c3)OCO5)OCO4)cccc2c(OC)c1O` the growth was 71.3% (inactive).
